High-throughput results as filed in PubChem BioAssay.
Most compounds without a hit are left out; they make up all but 0.65% or so of the library.
BH1578 lux ind: inducers of Vibrio cholerae quorum light production without autoinducers, primary screen, BH1578 luxS cqsA deficient, single point | 0.16% of 350,000 active | activation, % at 18.7 µM | AID 588436, 2011 | V. cholerae BH1578 lux reporter, luminescence, 6 h; in the data active means activation mostly above about 9.7%, no sharp cut-off
TcdB inh: TcdB glycohydrolase inhibitors, primary screen, biochemical, single point, plate reader; Toxin B (Clostridioides difficile), P18177; TcdB glycohydrolase enzymatic assay; inhibition, % at 9.99 µM; 0.24% of 350,000 active; AID 652162, 2013; in the data active means inhibition above about 10%
Mtb UGM inh: M. tuberculosis UGM enzyme inhibitors, primary screen, biochemical, fluorescence polarization, single point. UDP-galactopyranose mutase (Mycobacterium tuberculosis (strain ATCC 25618 / H37Rv)), …. purified UGM, fluorescence polarization probe displacement. inhibition, % at 10 µM. 0.06% of 320,000 active. AID 504406, 2011; in the data active means inhibition above about 10%, passing the limit was not always enough
Yp Topo-I inh: Yersinia pestis topoisomerase I inhibitors, primary screen, biochemical, cleavage product accumulation, plate reader, single point; DNA topoisomerase I (Yersinia pestis CO92); Y. pestis Topo-I cleavage product accumulation; activity, % at 10 µM; 0.064% of 360,000 active; in the data active means activity above about 50%, passing the limit was not always enough
PrP UTR inh: inhibition of PrP 5' UTR reporter expression | AID 488862, 2010 | 0.35% of 340,000 active | cell-based PrP 5' UTR mRNA reporter, plate reader | inhibition, % (no concentration beside the values); in the data active means inhibition above about 52%; further: 0 = median of the neutral control wells
Starred values were filed as active, the others as inactive; i = inactive; . = no result shown.

SMILES	BH1578 lux ind	TcdB inh	Mtb UGM inh	Yp Topo-I inh	PrP UTR inh
Cc1onc(-c2c(F)cccc2Cl)c1C(=O)Nc1nnc(C(F)(F)F)s1	8	16*	0	2	-12
O=C(NC(=S)Nc1cc([N+](=O)[O-])ccc1O)c1cccnc1	i	0	0	2	55*
COc1cc(/C=N/n2nnnc2N)ccc1OC(C)=O	240*	0	1	2	-7
CO[C@H]1CN(C)C(=O)c2cc(NC(=O)C3CC3)ccc2OC[C@H](C)N(Cc2ccncc2)C[C@@H]1C	.	-1	.	.	.
CN(C)c1ccc(/C=C/c2nc3ccccc3c(=O)[nH]2)cc1	i	-2	-1	2	60*
CCOc1cc(/C=N/n2cnnc2)ccc1O	-1	17*	1	4	-13
C/C=C/c1ccc([C@H]2[C@@H](CO)N(C(=O)COC)[C@@H]2CNC(=O)CC)cc1	.	1	.	.	.
C[C@@H]1CN([C@H](C)CO)C(=O)c2cc(-c3ccncc3)cnc2O[C@@H]1CN(C)S(=O)(=O)c1ccccc1	.	0	.	.	.
C[C@H](CO)N1C[C@H](C)[C@H](CN(C)C(=O)c2ccc(F)cc2)Oc2cc(-c3cccc(C#N)c3)ccc2S1(=O)=O	.	-1	.	.	.
O=C(CCN1CCCCC1)NCC[C@@H]1CC[C@@H](NC(=O)C2CC2)[C@H](CO)O1	.	0	.	.	.
CCOC(=O)C1=C(C)NC(C)=C(C(=O)OCC)C1c1ccc(OC)cc1	0	.	-3	-8	9
COc1cc(/C=C/C(=O)OCC(=O)NC(=O)NC(C)(C)C)ccc1O	0	16*	2	-8	1
C[C@H](CO)N1C[C@H](C)[C@@H](CN(C)Cc2ccccc2)Oc2ccc(NC(=O)Nc3ccccc3)cc2CC1=O	.	0	.	.	.
CC(C)=C(NC(=O)c1ccccc1)C(=O)NC(Cc1ccccc1)C(=O)O (stereo not given)	15*	-2	-3	3	11
CNC(=O)C[C@@H]1CC[C@@H]2[C@H](COc3ccc(NC(=O)c4ccc(OC)cc4)cc3C(=O)N2C)O1	.	1	.	.	.
O=S(=O)(NC1CCCCCCC1)c1ccc(F)cc1	i	12*	5	8	.
COc1ccc(C(=O)Nc2ccc3c(c2)C(=O)N(C)[C@@H]2CC[C@H](CC(=O)NCC4CC4)O[C@H]2CO3)cc1	.	16*	.	.	.
Cc1cccc(-n2nnc(C(=O)NCc3ccccc3Cl)c2N)c1	1	11*	0	4	-17
CCN(CC)c1ccc2nc3ccccc3[n+](CC)c2c1	1	.	4	131*	-3
Cc1ccc([N+](=O)[O-])cc1NC(=S)NC(=O)c1cccnc1	0	0	-1	-4	-3
CC(=O)Oc1ccc(-c2cccc(C(=O)O)c2)cc1	i	.	-3	4	-13
Clc1ccc(COC(Cn2ccnc2)c2ccc(Cl)cc2Cl)cc1 (stereo not given)	i	0	-1	62*	-23
Cc1c(N=C2N=C(NC(=O)c3ccc(F)cc3)c3ccccc32)c(=O)n(-c2ccccc2)n1C	-1	0	18*	15	2
COCC(=O)N1CC2(C1)[C@H](c1ccc(-c3cccc(F)c3)cc1)[C@H](CO)N2C(=O)COC	.	2	.	.	.
C[C@H](CO)N1C[C@H](C)[C@@H](CN(C)S(=O)(=O)c2ccc(Cl)cc2)Oc2ccc(NC(=O)Cn3cnnn3)cc2CC1=O	.	0	.	.	.
SMILES	BH1578 lux ind	TcdB inh	Mtb UGM inh	Yp Topo-I inh	PrP UTR inh
COc1cc2c(c(OC)c1OC)-c1ccc(OC)c(=O)cc1C(NC(=O)c1ccccc1)CC2 (stereo not given)	i	2	.	-4	56
Cc1[nH]c(-c2ccc(F)cc2)cc1C(=O)N1CCN(c2ccccc2)CC1	0	21*	4	25	-14
CC(=O)OC1CC2OC3C=C(C)CCC3(C)C1(C)C21CO1 (stereo not given)	0	0	.	1	.
COc1ccc(C(CNC(=O)c2oc3ccc(OC)cc3c2C)N2CCCC2)cc1 (stereo not given)	i	12*	4	-3	-10
CN(C)C(=O)C[C@H]1CC[C@H](NC(=O)C2CC2)[C@H](CO)O1	.	-1	.	.	.
CCOCC(=O)Nc1cc(Cl)ccc1C	0	10*	2	1	-15
C[C@@H]1CCCCO[C@H](CN(C)Cc2ccc3c(c2)OCO3)[C@H](C)CN([C@H](C)CO)C(=O)c2cc(NC(=O)NC3CCCCC3)ccc2O1	.	1	.	.	.
COc1ccc(/C=C(/C#N)C(=O)Nc2ccc(O)cc2)cc1C(=O)O	i	18*	-2	-5	-15
CCOC(=O)[C@@H]1[C@H]2COc3ccc(Br)cc3[C@@H]2N2C(=O)N(c3cccc(F)c3)C(=O)[C@]12C	i	11*	1	8	-10
Cc1cc(C(C)(C)C)cc(CN2CCN(S(=O)(=O)c3cccs3)CC2)c1O	-6	11*	.	-9	.
COc1cc(N=Nc2c(C)n(C)n(-c3ccccc3)c2=O)ccc1N	i	14*	2	2	2
COCc1c(Br)c(C)nc(OCC(=O)N/N=C/c2ccc(C)o2)c1C#N	1	11*	-1	4	-51
Oc1ccc(-c2nc3cnccn3c2Nc2ccc3c(c2)OCCO3)cc1	0	20*	4	-5	-17
COc1cc2[nH]c(=S)nc(NCCC(C)C)c2cc1OC	0	10*	-2	-9	-13
O=C(C[C@H]1CC[C@H]2[C@@H](COC[C@@H](O)CN2C(=O)C2CC2)O1)NCc1ccccc1Cl	.	2	.	.	.
Cc1ccc(S(=O)(=O)NC[C@@H]2CC[C@H]3[C@H](CN3Cc3cc(-c4ccccc4)on3)O2)cc1	.	0	.	.	.
CC(=O)c1cccc(NC(=O)COC(=O)COc2ccc(Cl)cc2)c1	0	0	2	-5	-25
Cc1ccccc1S(=O)(=O)N1CCCc2nc(-c3ccccc3)ccc21	.	0	.	.	.
COc1cc2c(c(OC)c1OC)-c1ccc(OC)c(=O)cc1C(NC(C)=O)CC2 (stereo not given)	i	1	-3	-5	63*
O=C(Cc1ccccc1)CC(CC(=O)c1ccccc1)c1ccccc1 (stereo not given)	1	2	.	56*	.
C[C@@H]1CN([C@@H](C)CO)C(=O)c2cc(C#CC3(O)CCCC3)cnc2O[C@@H]1CN(C)C(=O)CC1CC1	.	1	.	.	.
C[C@H](CO)N1C[C@H](C)[C@@H](CN(C)C(=O)c2ccc(F)cc2)Oc2ncc(C#CC3CC3)cc2C1=O	.	0	.	.	.
COCC(=O)N1[C@H](C#N)[C@H](c2ccccc2-c2cccc(OC)c2)[C@@H]1CO	.	2	.	.	.
CC[C@@]1(O)C(=O)OCc2c1cc1n(c2=O)Cc2cc3c(CN(C)C)c(O)ccc3nc2-1	4	4	34*	0	44
